Assay results from the supplement of paper PMC10646978.
Unmarked numbers belong to inactive results.

Test system: RAW-Dual (murine macrophage reporter line)
Assay: viability score (confluency relative to resting cells, overnight) (fraction); higher = more viable, active = viable (0.7 or more)
Conditions: modulator concentration 10 µM
Outline: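 Two confluency masks, generated with IncuCyte software over all imaged wells, were applied to IncuCyte images of RAW-Dual macrophages. The cells, in 384-well plates, had been exposed overnight to 10 μM final compound. The viability score is confluency as a fraction of resting cells, and a compound met the cutoff only with both masks above 70% of resting cells.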

Row | SMILES | viability score
1 | O=c1cc(CO)occ1O | 1.03 (active)
2 | CCOc1ccc(N=Cc2c(Nc3ccc(OCC)cc3)nc3ccccn3c2=O)cc1 | 1.04 (active)
3 | CC(NCCC(c1ccccc1)c1ccccc1)c1ccccc1.Cl (centres undefined) | 0.204
4 | O=C(Cn1nc(S(=O)(=O)c2cccc(F)c2)ccc1=O)N1CCc2ccccc2C1 | 1 (active)
5 | COc1cc2c(Nc3ccc(Br)cc3F)ncnc2cc1OCC1CCN(C)CC1 | 0.91 (active)
6 | O=C(c1ccc(S(=O)(=O)N2CCCC2)cc1)N1CC(Nc2ccncn2)C1 | 1 (active)
7 | Cc1cc(C)n(-c2ccc(=O)n(CCNS(=O)(=O)c3ccccc3F)n2)n1 | 1 (active)
8 | O=C(CC12CC3CC(CC(C3)C1)C2)N1CCCCC1 | 0.911 (active)
9 | COc1ccc(CNC2CCCc3ccccc32)c(OC)c1 (centres undefined) | 0.94 (active)
10 | O=S(=O)(NCc1ccc(-c2cccnc2)nc1)c1ccc(OC(F)(F)F)cc1 | 1.01 (active)
11 | O=c1oc2cc(O)ccc2s1 | 1 (active)
12 | CNCCC=C1c2ccccc2CCc2ccccc21.Cl | 0.293
13 | CCc1nc(N)nc(N)c1-c1ccc(Cl)cc1 | 0.964 (active)
14 | Fc1ccc(CN2CCc3c([nH]c4ccccc34)C2)c(F)c1 | 0.212
15 | CCOc1nc2cccc(C(=O)O)c2n1Cc1ccc(-c2ccccc2-c2nc(=O)o[nH]2)cc1 | 1 (active)
16 | COc1ccc2c(C)nc(Nc3nc(C)cc(-c4ccccc4)n3)nc2c1 | 1.03 (active)
17 | Cc1cc(C(=O)NCc2sc(-c3ccccc3Cl)nc2C)c(C)o1 | 0.984 (active)
18 | Cc1cccc2sc(NNC(=O)c3ccc(S(=O)(=O)N4CCc5ccccc5C4)cc3)nc12 | 0.995 (active)
19 | COC(=O)C1=C(C)NC(C)=C(C(=O)OC(C)(C)CN(C)CCC(c2ccccc2)c2ccccc2)C1c1cccc([N+](=O)[O-])c1.Cl (centres undefined) | 0.96 (active)
20 | O=C(O[C@@H]1C[C@@H]2C[C@@H]3C[C@H](C1)N2CC3=O)c1c[nH]c2ccccc12 [Prestw-1510] | 1 (active)
21 | COc1cc(C=Nc2ccc3oc(-c4ccc(C(C)(C)C)cc4)nc3c2)ccc1OC(=O)c1ccc(Cl)cc1Cl | 1.01 (active)
22 | O=C(c1ccc(I)cc1)N(C1CCCCC1)C1CCCCC1 | 0.997 (active)
23 | Cc1occc1C(=O)Nc1ccc(F)c(F)c1 | 0.927 (active)
24 | Cc1cc(C(=O)O)n[nH]1 | 1.02 (active)
